Experimental data: PubChem BioAssay

Experiment: probe aEGFR binding to arrayed compounds – biochemical, biotinylated probe, 635/667 nm fluorescence, primary screen (AID 1097);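 also: probe is a biotinylated anti-EGFR antibody binding compounds printed on slides; score combines fluorescence near 667 nm and signal to noise of each spot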
Details: small-molecule microarray, higher = more signal

SMILES	composite z-score
C[C@@H]1CC[C@H]2C(=O)N3[C@@H](CC[C@@H](C)[C@@H]3c3cccc(N4CCOCC4)c3)C(=O)N2[C@H]1c1cccc(N2CCOCC2)c1	-0.012
O=C1c2ccccc2[C@](Cc2ccccc2I)(C(=O)O)[C@H](c2ccc(CO)cc2)N1C1CCCCC1	0.252
COCCCNC(=O)[C@@]1(c2ccc([N+](=O)[O-])cc2)CC(=O)N(C2CCCCC2)[C@@H]1c1ccc(CO)cc1	-0.421
C=C(C(=O)CC[C@H](OC(=O)c1ccccc1-c1ccccc1C(=O)O)c1ccc(CO)o1)C(C)C	-0.101
CSCC[C@@H]1NC(=O)CC=C[C@@H](C)COC(=O)[C@H](CCSC)NC(=O)CC=C[C@@H](C)COC1=O	-0.128
CC1=C([C@H](O)CCc2ccccc2)[C@H](CO)[C@@H]2C(=O)N(Cc3ccccc3)C(=O)[C@@H]2C1	-0.085
CO[C@H]1COC(=O)[C@@H](C)NC(=O)CC=C[C@@H](C)[C@H](OC)COC(=O)CC=C[C@@H]1C	-0.299
CC(C)NC(=O)[C@@]1(Cc2ccccc2I)c2ccccc2C(=O)N(C2CCCCC2)[C@H]1c1ccc(CO)cc1	0.0861
O=C1O[C@@H](c2ccccc2)[C@@H](c2ccccc2)N2[C@@H](c3ccccc3OCCO)[C@]3(C(=O)Nc4ccc(C#CC5=CCCCC5)cc43)[C@@H](C(=O)O)[C@H]12	-0.0321
O=C1O[C@@H](c2ccccc2)[C@@H](c2ccccc2)N2[C@@H](c3ccc(OCCO)cc3)[C@]3(C(=O)Nc4ccc(C#CCCO)cc43)[C@@H](C(=O)N3CCN(c4ncccn4)CC3)[C@H]12	-0.0828
